# The supplement of paper PMC8728848
# This excerpt belongs to a sample that is enriched for the strongest signals.
# B1: Gal 8 (Mus musculus), Q9JL15 (protein)
# chain: MGGSHHHHHHGMASMLSLNNLQNIIYNPIIPYVGTITEQLKPGSLIVIRGHVPKDSERFQVDFQLGNSLKPRADVAFHFNPHFKRSSCIVCNTLTQEKWGWEEITYDMPFRKEKSFEIVFMVLKNKFQVAVNGRHVLLYAHRISPEQIDTVGIYGKVNIHSIGFRFSSASALPHTLGDLQSMETSALGLTQINRENIQKPGKLQLSLPFEARLNASMGPGRTVVIKGEVNTNARSFNVDLVAGKTRDIALHLNPHLNVKAFVRNSFLQDAWGEEERNITCFPFSSGMYFEMIIYCDVREFKVAINGVHSLEYKHRFKDLSSIDTLSVDGDIRLLDVRSW
# Tests used:
# Assay in all cases: glycan array binding signal (z-score within array); higher = stronger binding
# Details in all cases: glycan notation: IUPAC condensed, linker removed; mutation: R82H, R255H
# [1] = molecular target: Gal6S(b1-3)GlcNAc6S
# Procedure, shortened: (§1)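 Columns mapping to the same glycan were averaged after glycan names were converted to IUPAC-condensed notation. The data come from 3228 arrays in the Consortium for Functional Glycomics database, limited to those with an available protein sequence. Binding is reported as a within-array Z-score averaged across arrays of one protein sequence and across linkers.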
# [2] = molecular target: GalNAc(a1-3)GalNAc(b1-3)Gal(a1-4)Gal(b1-4)Glc
# Procedure, shortened: as §1
# [3] = molecular target: GalNAc(b1-3)GalNAc
# Procedure, shortened: as §1
# [4] = molecular target: GalNAc(b1-4)GlcNAc
# Procedure, shortened: as §1
# [5] = molecular target: GalNAc(b1-4)GlcNAc(b1-3)GalNAc(b1-4)GlcNAc
# Procedure, shortened: as §1
# [6] = molecular target: GlcA3S(b1-3)Gal(b1-4)GlcNAc(b1-3)Gal(b1-4)Glc
# Procedure, shortened: as §1
# [7] = molecular target: GlcNAc(b1-2)Man(a1-3)[GlcNAc(b1-4)][GlcNAc(b1-2)Man(a1-6)]Man(b1-4)GlcNAc(b1-4)[Fuc(a1-6)]GlcNAc
# Procedure, shortened: as §1
# [8] = molecular target: GlcNAc(b1-3)Gal(b1-4)GlcNAc(b1-3)Gal(b1-4)GlcNAc(b1-2)[GlcNAc(b1-3)Gal(b1-4)GlcNAc(b1-3)Gal(b1-4)GlcNAc(b1-6)]Man(a1-6)[GlcNAc(b1-3)Gal(b1-4)GlcNAc(b1-3)Gal(b1-4)GlcNAc(b1-2)Man(a1-3)]Man(b1-4)GlcNAc(b1-4)[Fuc(a1-6)]GlcNAc
# Procedure, shortened: as §1
# [9] = molecular target: GlcNAc(b1-3)Gal(b1-4)GlcNAc(b1-3)Gal(b1-4)GlcNAc(b1-3)Gal(b1-4)GlcNAc(b1-2)Man(a1-3)[GlcNAc(b1-3)Gal(b1-4)GlcNAc(b1-3)Gal(b1-4)GlcNAc(b1-3)Gal(b1-4)GlcNAc(b1-2)Man(a1-6)]Man(b1-4)GlcNAc(b1-4)GlcNAc
# Procedure, shortened: as §1
# [10] = molecular target: GlcNAc(b1-3)Gal(b1-4)GlcNAc(b1-3)Gal(b1-4)GlcNAc(b1-3)Gal(b1-4)GlcNAc(b1-2)[GlcNAc(b1-3)Gal(b1-4)GlcNAc(b1-3)Gal(b1-4)GlcNAc(b1-3)Gal(b1-4)GlcNAc(b1-6)]Man(a1-6)[GlcNAc(b1-3)Gal(b1-4)GlcNAc(b1-3)Gal(b1-4)GlcNAc(b1-3)Gal(b1-4)GlcNAc(b1-2)Man(a1-3)]Man(b1-4)GlcNAc(b1-4)[Fuc(a1-6)]GlcNAc
# Procedure, shortened: as §1
# [11] = molecular target: GlcNAc(b1-3)Gal(b1-4)GlcNAc(b1-3)Gal(b1-4)GlcNAc(b1-3)Gal(b1-4)GlcNAc(b1-3)Gal(b1-4)GlcNAc(b1-2)Man(a1-3)[GlcNAc(b1-3)Gal(b1-4)GlcNAc(b1-3)Gal(b1-4)GlcNAc(b1-3)Gal(b1-4)GlcNAc(b1-3)Gal(b1-4)GlcNAc(b1-2)Man(a1-6)]Man(b1-4)GlcNAc(b1-4)GlcNAc
# Procedure, shortened: as §1
# [12] = molecular target: GlcNAc(b1-3)Gal(b1-4)GlcNAc(b1-3)Gal(b1-4)GlcNAc(b1-3)Gal(b1-4)GlcNAc(b1-3)Gal(b1-4)GlcNAc(b1-2)Man(a1-3)[GlcNAc(b1-3)Gal(b1-4)GlcNAc(b1-3)Gal(b1-4)GlcNAc(b1-3)Gal(b1-4)GlcNAc(b1-3)Gal(b1-4)GlcNAc(b1-2)Man(a1-6)]Man(b1-4)GlcNAc(b1-4)[Fuc(a1-6)]GlcNAc
# Procedure, shortened: as §1
# [13] = molecular target: GlcNAc(b1-3)Gal(b1-4)GlcNAc(b1-3)Gal(b1-4)GlcNAc(b1-3)Gal(b1-4)GlcNAc(b1-3)Gal(b1-4)GlcNAc(b1-2)[GlcNAc(b1-3)Gal(b1-4)GlcNAc(b1-3)Gal(b1-4)GlcNAc(b1-3)Gal(b1-4)GlcNAc(b1-3)Gal(b1-4)GlcNAc(b1-6)]Man(a1-6)[GlcNAc(b1-3)Gal(b1-4)GlcNAc(b1-3)Gal(b1-4)GlcNAc(b1-3)Gal(b1-4)GlcNAc(b1-3)Gal(b1-4)GlcNAc(b1-2)Man(a1-3)]Man(b1-4)GlcNAc(b1-4)[Fuc(a1-6)]GlcNAc
# Procedure, shortened: as §1
# [14] = molecular target: GlcNAc(b1-3)Gal(b1-4)GlcNAc(b1-6)[Gal(b1-3)]GalNAc
# Procedure, shortened: as §1
# [15] = molecular target: GlcNAc(b1-4)GlcNAc(b1-4)GlcNAc
# Procedure, shortened: as §1
# [16] = molecular target: Man(a1-2)Man(a1-6)[Man(a1-3)]Man(a1-6)[Man(a1-2)Man(a1-2)Man(a1-3)]Man
# Procedure, shortened: as §1
# [17] = molecular target: Man(a1-3)[Man(a1-6)]Man
# Procedure, shortened: as §1
# [18] = molecular target: Man(a1-3)[Man(a1-6)]Man(a1-6)[Man(a1-2)Man(a1-3)]Man(b1-4)GlcNAc(b1-4)GlcNAc
# Procedure, shortened: as §1
# [19] = molecular target: Neu5Ac(a2-3)Gal
# Procedure, shortened: as §1
# [20] = molecular target: Neu5Ac(a2-3)Gal(b1-3)GlcNAc
# Procedure, shortened: as §1
# [21] = molecular target: Neu5Ac(a2-3)Gal(b1-3)GlcNAc(b1-2)Man(a1-3)[Neu5Ac(a2-3)Gal(b1-3)GlcNAc(b1-2)Man(a1-6)]Man(b1-4)GlcNAc(b1-4)GlcNAc
# Procedure, shortened: as §1
# [22] = molecular target: Neu5Ac(a2-3)Gal(b1-4)GlcNAc(b1-3)Gal(b1-4)GlcNAc(b1-3)Gal(b1-4)GlcNAc
# Procedure, shortened: as §1
# [23] = molecular target: Neu5Ac(a2-3)Gal(b1-4)GlcNAc(b1-3)Gal(b1-4)GlcNAc(b1-3)[Neu5Ac(a2-3)Gal(b1-4)GlcNAc(b1-3)Gal(b1-4)GlcNAc(b1-6)]GalNAc
# Procedure, shortened: as §1
# [24] = molecular target: Neu5Ac(a2-6)Gal(b1-4)GlcNAc(b1-3)GalNAc
# Procedure, shortened: as §1
# [25] = molecular target: Neu5Ac(a2-6)Gal(b1-4)GlcNAc6S
# Procedure, shortened: as §1
# [26] = molecular target: Neu5Ac(a2-8)Neu5Ac(a2-3)[GalNAc(b1-4)]Gal(b1-4)Glc
# Procedure, shortened: as §1
binder,measurement,setting,value
B1,glycan array binding signal (z-score),[1],-0.186
same,glycan array binding signal (z-score),[2],-0.214
same,glycan array binding signal (z-score),[3],-0.259
same,glycan array binding signal (z-score),[4],-0.245
same,glycan array binding signal (z-score),[5],-0.271
same,glycan array binding signal (z-score),[6],-0.198
same,glycan array binding signal (z-score),[7],-0.278
same,glycan array binding signal (z-score),[8],5.44
same,glycan array binding signal (z-score),[9],4.25
same,glycan array binding signal (z-score),[10],4.84
same,glycan array binding signal (z-score),[11],7.01
same,glycan array binding signal (z-score),[12],6.24
same,glycan array binding signal (z-score),[13],6.71
same,glycan array binding signal (z-score),[14],-0.251
same,glycan array binding signal (z-score),[15],-0.255
same,glycan array binding signal (z-score),[16],-0.276
same,glycan array binding signal (z-score),[17],-0.24
same,glycan array binding signal (z-score),[18],-0.246
same,glycan array binding signal (z-score),[19],-0.259
same,glycan array binding signal (z-score),[20],-0.217
same,glycan array binding signal (z-score),[21],0.022
same,glycan array binding signal (z-score),[22],-0.148
same,glycan array binding signal (z-score),[23],-0.255
same,glycan array binding signal (z-score),[24],-0.062
same,glycan array binding signal (z-score),[25],-0.2
same,glycan array binding signal (z-score),[26],-0.268
